HPGD inh: blocks human HPGD enzyme activity; purified HPGD, NADH fluorescence kinetic, PGE2 substrate; 4.3% of 150,000 active; AID 894; Potency, µM, for inactives: at the top dose activity change, negative = inhibition, hits mostly inhibitors; P15428; active = well fitted inhibition curve with a large enough effect, not every such curve was filed as active; inconclusive = small, poorly fitted or top-dose-only effect, or another doubt; inactive = no such curve, though single readings can be large or run the other way; also: % is scaled to controls: 0 for no effect and ±100 for the full control effect
Target sequence (P15428 whole entry, looked up): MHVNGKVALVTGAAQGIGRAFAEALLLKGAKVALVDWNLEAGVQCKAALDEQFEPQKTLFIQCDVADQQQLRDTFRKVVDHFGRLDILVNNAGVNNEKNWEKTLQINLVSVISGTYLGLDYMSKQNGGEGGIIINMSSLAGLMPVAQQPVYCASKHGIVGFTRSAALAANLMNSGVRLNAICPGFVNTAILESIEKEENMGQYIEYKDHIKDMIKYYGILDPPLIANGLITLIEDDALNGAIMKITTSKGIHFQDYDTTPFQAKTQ
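NADH formation kinetics: reaction with 30 uM PGE2 and 1 mM NAD+ (final), 20 nM enzyme, Tris-HCl pH 8 with Tween 20, after 15 min compound preincubation at room temperature. Fluorescence change, last versus first of five reads.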
HTT cytoprotect: cytoprotection in Huntington HTT-Q103 PC12 cell model; PC12 HTT-Q103 induced, cytoprotection, ATP luminescence, 40 h; Potency, µM (titrated, usually from 56.4 µM), without a hit: cytoprotection (ATP increase), usual class: activators; 0.14% of 230,000 active; AID 1471; also: % of control where 0% means no effect; nearly all actives have a fitted effect of over 45% in size
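Stable PC12 Q103-GFP cells in serum-supplemented, phenol red-free DMEM; induction by tebufenozide at 100 nM final; compound dose series; cell viability quantified luminescently from ATP.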
ALDH1A1 inh: blocks purified human ALDH1A1 activity. Purified ALDH1A1, NADH fluorescence, propionaldehyde substrate. Potency, µM (titrated, usually from 75.3 µM), for inactives: top-dose activity, negative = inhibition, hits mostly inhibitors. 7.3% of 220,000 active; active = well fitted inhibition curve with a large enough effect, not every such curve was filed as active; inconclusive = small, poorly fitted or top-dose-only effect, or another doubt; inactive = no such curve, though single readings can be large or run the other way;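 also: plate controls were no enzyme wells and a reference inhibitor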
Target sequence (P00352 whole entry, looked up): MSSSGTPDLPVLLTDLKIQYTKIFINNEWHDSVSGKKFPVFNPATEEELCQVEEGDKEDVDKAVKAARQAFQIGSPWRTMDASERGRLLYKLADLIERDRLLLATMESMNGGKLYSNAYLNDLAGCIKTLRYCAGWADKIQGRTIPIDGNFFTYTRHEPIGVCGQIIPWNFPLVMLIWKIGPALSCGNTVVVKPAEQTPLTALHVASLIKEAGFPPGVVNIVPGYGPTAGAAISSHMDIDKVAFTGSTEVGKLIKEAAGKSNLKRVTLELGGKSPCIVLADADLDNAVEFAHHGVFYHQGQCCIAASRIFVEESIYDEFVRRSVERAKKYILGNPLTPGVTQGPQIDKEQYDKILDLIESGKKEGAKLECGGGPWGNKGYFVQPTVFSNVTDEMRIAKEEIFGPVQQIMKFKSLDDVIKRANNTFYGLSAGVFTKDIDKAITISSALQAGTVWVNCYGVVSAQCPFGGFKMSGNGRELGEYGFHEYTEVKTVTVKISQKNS
LMNA splice mod: changes lamin A minigene splicing in HeLa cells; HeLa LMNA splicing GFP/RFP minigene ratio, 48 h; Potency, µM (top dose mostly 46.1 µM), without a hit: at the highest dose ratio change, negative = inhibition, most hits filed as inhibitors; 0.01% of 200,000 active; AID 1487; active = well fitted inhibition curve with a large enough effect in the signal ratio, with a control signal flat, not every such curve was filed as active; inconclusive = small, poorly fitted or top-dose-only effect, or effect the other way, or a change in a side signal; the % refers to the signal ratio; also: % is scaled to controls: 0 for no effect and ±100 for the full control effect
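S3 HeLa cells stably expressing lamin A-EGFP splicing minigene plus DsRed2, 600 cells/well, 48 h compound exposure at 37C. Laser-scanning cytometry; analysed as GFP (500-530 nm)/RFP (575-640 nm) total intensity ratio; 0.5% DMSO vehicle.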
KinaseGlo FLuc: Kinase-Glo luciferase inhibition (counter-screen); Q27757; Kinase-Glo luciferase, ATP luminescence, 8 min; Potency, µM (series often up to 38.3 µM), inactives show top-dose activity change, negative = inhibition, hits mostly inhibitors; 0.28% of 200,000 active; also: % is scaled to controls: 0 for no effect and ±100 for the full control effect; nearly all actives have a fitted effect of over 60% in size
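Light output from Kinase-Glo luciferase with luciferin and 10 uM ATP in 50 mM imidazole pH 7.2, KCl, MgCl2, Tween 20, BSA; compound pin-delivered, 8-min ambient incubation, then luminescence read.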
HttQ103 aggreg: mutant huntingtin aggregation inhibition; 1.1% of 220,000 active; AID 1688; PC12 HttQ103-GFP aggregates, Acumen cytometry, 40 h; Potency, µM (doses to about 46.1 µM), for inactives: at the top dose activity change, negative = inhibition, hits mostly inhibitors; also: % is scaled to controls: 0 for no effect and ±100 for the full control effect; nearly all actives have a fitted effect of over 60% in size
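Aggregates are detected as GFP objects 1–25 µm with signal 6 STDEV over background in lysates of induced PC12 cells. These carry Huntingtin exon 1 with 103 glutamines fused to GFP under an ecdysone promoter; compounds titrated.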
An asterisk follows results filed as active; ? = inconclusive; nt = no result given; [ ] = another dose, or the depositor's remark. A selection: hits, their analogues and other compounds. The true share with any hit is near 9%. Unless noted, calls follow the shape of the dose curve; as a rule, active = well fitted curve in the direction sought with a large enough effect; inconclusive = small, poorly fitted or top-dose-only effect, or another doubt; inactive = no such curve, though single readings can be large; an effect the other way counts as inactive or inconclusive. Potency is read from the fitted curve at half-maximal effect.

SMILES	HPGD inh	HTT cytoprotect	ALDH1A1 inh	LMNA splice mod	KinaseGlo FLuc	HttQ103 aggreg
FC(F)(F)c1cccc(NC(=S)NCCc2ccccn2)c1	-13.2%	-1.2%	4.9%	7.2%	-2.9%	-28.4%
O=C1/C(=C/c2ccncc2)Oc2cc(OS(=O)(=O)c3ccccc3)ccc21	nt	4.1%[10 µM]	nt	nt	nt	3.7%[9.22 µM]
CC(C)=NNc1nc2c(c(=O)n(C)c(=O)n2C)n1C	nt	13.1%[10 µM]	nt	nt	nt	13.6%[9.22 µM]
CCN(Cc1ccc(OC)c(F)c1)C(=O)CCl	nt	7.9%[10 µM]	0.355µM*	nt	nt	?
CC/C(C)=N/NS(=O)(=O)c1ccc(C)c([N+](=O)[O-])c1	nt	-11.9%[10 µM]	nt	nt	nt	-20.0%[9.22 µM]
CC(=O)N1CCN(c2ccc(NC(=S)NC(=O)COc3ccc(C(C)(C)C)cc3)cc2)CC1	-9.9%	17.0%[10 µM]	18.9µM*	?	1.0%	1.8%
Cc1ccccc1-c1ccc(Nc2ccc(N3CCOCC3)cc2)nn1	-22.2%	-21.8%[10 µM]	8.91µM*	?	-26.4%	2.1%
CNC(=O)COc1ccc(Nc2nnc(C)c3ccccc23)cc1	nt	-12.7%[10 µM]	nt	nt	nt	-1.3%[9.22 µM]
COC(=O)c1nnc(C(=O)NCc2ccccc2)c2[nH]c3ccc(OC)cc3c12	-0.9%	?	-3.0%	nt	0.2%	nt
COc1ccc(CCNC(=O)CN2C(=O)c3ccccc3S2(=O)=O)cc1	-0.5%	22.3%[10 µM]	?	7.3%	0.3%	4.2%
Cc1ccc(S(=O)(=O)Oc2ccc3c(c2)O/C(=C\c2cccnc2)C3=O)cc1	-25.3%	26.5%[10 µM]	11.2µM*	0.0%	-6.2%	1.3%
CC(C)(C)NC(=O)CN(Cc1cccs1)C(=O)CN1C(=O)C(=O)c2ccccc21	nt	-19.6%	0.0282µM*	nt	4.4%	-5.7%
COc1cccc(CNc2ccc(N3CCC(C)CC3)cc2)c1OC	-6.2%	11.1%[10 µM]	12.6µM*	-19.7%	1.0%	17.2%
O=S(=O)(c1ccccc1)c1nc(-c2ccco2)oc1NCc1ccco1	0.5%	-11.7%[0.074 µM]	-5.6%	12.6%	-0.4%	-11.2%
C=CCNC(=O)/C=C/c1c(F)cccc1Cl	?	-6.1%[10 µM]	-8.6%	-9.3%	-3.7%	19.7%
CN=C(NC)SC1CC(=O)N(c2ccccc2)C1=O (centres undefined)	4.0%	-7.1%	9.7%	4.4%	-0.6%	-4.7%
CNc1ncnc(Sc2nc(N)nc3nc[nH]c23)c1[N+](=O)[O-]	-4.0%	-32.1%[10 µM]	21.3%[13.5 µM]	nt	2.0%[7.66 µM]	nt
CC(C)(C)c1cc(/C=C(\C#N)C(N)=S)cc(C(C)(C)C)c1O	?	-50.2%	2.82µM*	?	-6.5%	nt
O=C(NCCSc1c[nH]c2ccccc12)c1c(F)cccc1F	nt	0.8%[10 µM]	-4.1%	nt	nt	-7.7%[9.22 µM]
CC(C)(C)c1ccc(C(=O)OCCNC(=O)c2c(Cl)nc3ccccn23)cc1	11.2µM*	-3.1%	?	8.2%	-3.1%	-24.9%
O=C(COc1ccc(Br)cc1)OCc1nnc(-c2ccccc2)o1	28.2µM*	2.6%[10 µM]	-11.4%	2.2%	-7.1%	-12.1%
CC1(C)CC(=O)c2sc(NC(=O)C(C)(C)C)nc2C1	nt	-6.1%[10 µM]	?	-9.4%[46 µM]	4.7%	2.2%[9.22 µM]
O=C1ON=C(c2cccc([N+](=O)[O-])c2)/C1=C/c1ccc(O)cc1	nt	-43.5%	10µM*	-7.5%[9.22 µM]	-0.2%	7.9%
COc1ccc(CCNC(=O)CC2SC(=NCCc3ccccc3)NC2=O)cc1 (centres undefined)	-8.3%	-10.9%[10 µM]	28.2µM*	-10.4%	-0.4%	7.7%
O=C(COC(=O)[C@@H]1CC(O)CN1S(=O)(=O)c1ccccc1[N+](=O)[O-])Nc1ccc2ccccc2c1 (some centres undefined)	-9.1%	-6.1%[0.074 µM]	-1.5%	-3.2%	-0.4%	12.4%
SMILES	HPGD inh	HTT cytoprotect	ALDH1A1 inh	LMNA splice mod	KinaseGlo FLuc	HttQ103 aggreg
COC(=O)c1cn(NC(=O)c2cnccn2)c(=O)c2ccccc12	-4.4%	-43.7%	4.3%	?	-3.9%	8.91µM*
Cc1ccc(S(=O)(=O)NC(=O)Nc2cc(C)ccc2F)cc1	-4.3%	1.3%	28.2µM*	?	3.2%	-4.5%
C/C(=N/NC(=O)c1ccccc1)C1=C(O)CC(C)(C)CC1=O	nt	10.3%[10 µM]	?	nt	-1.4%	4.8%[9.22 µM]
CNS(=O)(=O)c1cccc(C(=O)OCC(=O)Nc2ccc(N3CCCCC3)cc2)c1	nt	-19.4%	?	-9.1%[46 µM]	1.7%	20.5%
CC1CCN(S(=O)(=O)c2ccc(NC(=O)CSc3ncccc3C(=O)O)cc2)CC1	14.1µM*	-7.9%	25.1µM*	-0.3%	26.3%	-24.0%
COc1ccc(/C=N/N=C2/NC(=O)C(CC(=O)NC(C)C)S2)cc1 (centres undefined)	nt	-4.3%	15.9%	nt	2.0%	19.6%
COc1cc(/C=C2\SC(N)=NC2=O)ccc1OCC(=O)Nc1ccc(C)cc1	4.47µM*	-3.9%[10 µM]	7.1%	?	1.0%	19.3%
COc1ccc(Cn2nnnc2CN(Cc2cc3cccc(C)c3[nH]c2=O)C2CCCC2)cc1	-15.5%	-35.3%	?	3.8%	-4.3%	?
O=C(COc1ccc(Br)cc1)N1CCN(c2ccc([N+](=O)[O-])c(N3CCCCC3)c2)CC1	nt	?	3.98µM*	?	nt	-17.3%
CCS(=O)(=O)c1ccc2oc(Nc3ccc(C(C)C)cc3)nc2c1	3.98µM*	5.9%[10 µM]	3.98µM*	-3.1%	-2.2%	11.2%
Nc1nnc(-c2cn(-c3ccccc3)nc2-c2ccc(Cl)cc2)o1	nt	3.2%[10 µM]	-8.5%	nt	nt	22.4%[9.22 µM]
CC1CN(C(=O)COC(=O)c2ccc(NC(=O)CC#N)cc2)CC(C)O1 (centres undefined)	nt	27.2%[10 µM]	6.31µM*	2.6%[46 µM]	1.5%	1.0%[9.22 µM]
CC1C/C(=N\NC(=S)NC(C)C)CC(C)(C)C1 (centres undefined)	-3.1%	34.6%	-11.6%	3.3%	-4.2%	5.7%
O=[N+]([O-])c1ccc(/C=N/n2cnc3ccccc32)s1	-7.3%	nt	-3.0%	?	0.4%	15.8µM*
C=C(C)CSc1nc2nc(C)c(Br)cc2[nH]1	14.1µM*	-1.2%	-6.7%	0.4%	-4.5%	-5.4%
Cn1c(=O)c2c(nc(CN3CCN(c4ccccc4)CC3)n2Cc2ccccc2Cl)n(C)c1=O	-10.9%	-8.4%	?	16.9%	1.1%	17.3%
CCCCn1cc(C(=O)c2cc(Br)ccc2O)cc(C#N)c1=O	-17.4%	-53.8%	-5.3%	?	-2.2%	15.8µM*
CSC(=[SH+])N=N/C(=C1/C=CC=CN1)c1ccccn1.[Cu][Br]	?	nt	0.631µM*	nt	-1.9%[7.66 µM]	nt

High-throughput results from PubChem.
